The source of these data is ChEMBL document CHEMBL1961873, “Compounds: GSK PKIS; Assays: Nanosyn kinase panel” (2012).

Experiment [1] has as its target Protein kinase C gamma type (Homo sapiens) (UniProt P05129). The note with it: at 1 µM.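 Note: each value is an averaged percent inhibition of the enzyme.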
For experiment [2], the target named is T1, Protein kinase C iota type (Homo sapiens) (UniProt P41743).
T1 sequence (whole entry): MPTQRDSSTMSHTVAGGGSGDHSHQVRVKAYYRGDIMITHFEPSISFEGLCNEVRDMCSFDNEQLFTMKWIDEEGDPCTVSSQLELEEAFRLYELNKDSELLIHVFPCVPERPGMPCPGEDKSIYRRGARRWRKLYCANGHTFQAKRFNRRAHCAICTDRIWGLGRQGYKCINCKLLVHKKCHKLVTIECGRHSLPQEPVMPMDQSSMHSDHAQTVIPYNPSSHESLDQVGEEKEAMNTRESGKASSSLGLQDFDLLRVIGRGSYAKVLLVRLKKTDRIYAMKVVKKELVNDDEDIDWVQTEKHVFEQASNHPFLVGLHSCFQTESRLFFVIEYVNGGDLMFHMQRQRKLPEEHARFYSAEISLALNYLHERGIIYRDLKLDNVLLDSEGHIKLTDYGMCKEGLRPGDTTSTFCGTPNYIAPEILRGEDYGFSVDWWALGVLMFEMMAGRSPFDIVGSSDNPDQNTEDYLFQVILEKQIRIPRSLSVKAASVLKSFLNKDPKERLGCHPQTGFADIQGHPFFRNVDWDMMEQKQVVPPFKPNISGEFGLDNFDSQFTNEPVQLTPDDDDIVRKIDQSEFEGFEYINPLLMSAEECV
The note with it: at 0.1 µM.

Experiment [3] concerns the target T1, Protein kinase C iota type (Homo sapiens). Conditions: at 1 µM.
The target of experiment [4] is Protein kinase C theta type (Homo sapiens) (UniProt Q04759). The note with it: at 0.1 µM.
Sequence of Protein kinase C theta type (Homo sapiens) (Q04759 whole entry, looked up): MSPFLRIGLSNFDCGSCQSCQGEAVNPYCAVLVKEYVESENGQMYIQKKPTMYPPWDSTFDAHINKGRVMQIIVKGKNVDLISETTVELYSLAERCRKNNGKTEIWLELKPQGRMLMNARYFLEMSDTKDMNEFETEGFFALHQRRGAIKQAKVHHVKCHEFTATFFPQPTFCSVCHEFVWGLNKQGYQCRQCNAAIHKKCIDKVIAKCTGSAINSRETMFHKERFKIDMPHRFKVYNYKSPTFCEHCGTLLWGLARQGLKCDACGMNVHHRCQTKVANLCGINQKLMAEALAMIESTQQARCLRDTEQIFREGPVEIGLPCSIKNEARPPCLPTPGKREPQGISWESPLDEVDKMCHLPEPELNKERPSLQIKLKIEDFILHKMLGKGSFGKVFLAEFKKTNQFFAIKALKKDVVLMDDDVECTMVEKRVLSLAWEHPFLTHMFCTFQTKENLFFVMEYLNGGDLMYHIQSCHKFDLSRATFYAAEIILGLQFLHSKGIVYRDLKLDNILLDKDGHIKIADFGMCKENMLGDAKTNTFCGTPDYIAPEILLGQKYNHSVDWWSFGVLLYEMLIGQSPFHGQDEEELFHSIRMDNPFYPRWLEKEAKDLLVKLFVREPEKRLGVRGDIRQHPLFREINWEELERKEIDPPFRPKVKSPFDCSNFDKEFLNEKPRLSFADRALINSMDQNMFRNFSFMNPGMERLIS
For experiment [5] the target is unchanged. Conditions: at 1 µM.
For experiment [6], the target named is Protein kinase C beta type (Homo sapiens) (UniProt P05771). The note with it: at 0.1 µM.
Sequence of Protein kinase C beta type (Homo sapiens) (P05771 2-671 limits assumed): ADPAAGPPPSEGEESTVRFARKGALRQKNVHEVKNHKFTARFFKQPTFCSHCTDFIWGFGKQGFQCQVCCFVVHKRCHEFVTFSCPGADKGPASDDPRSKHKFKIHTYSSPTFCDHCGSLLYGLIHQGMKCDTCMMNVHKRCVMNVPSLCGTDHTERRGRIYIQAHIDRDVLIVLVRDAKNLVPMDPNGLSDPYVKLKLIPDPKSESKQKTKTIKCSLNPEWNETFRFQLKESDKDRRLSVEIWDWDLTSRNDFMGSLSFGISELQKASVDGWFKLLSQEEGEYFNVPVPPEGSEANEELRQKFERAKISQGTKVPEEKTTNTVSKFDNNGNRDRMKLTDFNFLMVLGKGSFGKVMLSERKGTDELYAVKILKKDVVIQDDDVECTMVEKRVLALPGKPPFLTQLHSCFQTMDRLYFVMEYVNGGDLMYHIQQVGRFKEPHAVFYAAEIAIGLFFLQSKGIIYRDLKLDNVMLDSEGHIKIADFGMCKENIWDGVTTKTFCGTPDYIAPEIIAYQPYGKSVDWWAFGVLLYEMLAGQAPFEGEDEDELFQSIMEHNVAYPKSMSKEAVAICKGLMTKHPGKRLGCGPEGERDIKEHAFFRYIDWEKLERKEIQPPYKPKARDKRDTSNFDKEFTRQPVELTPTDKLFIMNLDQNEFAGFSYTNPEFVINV
The target is the same in experiment [7]. Conditions: at 1 µM.
The target of experiment [8] is T2, Serine/threonine-protein kinase D1 (Homo sapiens) (UniProt Q15139).
T2 sequence (whole entry): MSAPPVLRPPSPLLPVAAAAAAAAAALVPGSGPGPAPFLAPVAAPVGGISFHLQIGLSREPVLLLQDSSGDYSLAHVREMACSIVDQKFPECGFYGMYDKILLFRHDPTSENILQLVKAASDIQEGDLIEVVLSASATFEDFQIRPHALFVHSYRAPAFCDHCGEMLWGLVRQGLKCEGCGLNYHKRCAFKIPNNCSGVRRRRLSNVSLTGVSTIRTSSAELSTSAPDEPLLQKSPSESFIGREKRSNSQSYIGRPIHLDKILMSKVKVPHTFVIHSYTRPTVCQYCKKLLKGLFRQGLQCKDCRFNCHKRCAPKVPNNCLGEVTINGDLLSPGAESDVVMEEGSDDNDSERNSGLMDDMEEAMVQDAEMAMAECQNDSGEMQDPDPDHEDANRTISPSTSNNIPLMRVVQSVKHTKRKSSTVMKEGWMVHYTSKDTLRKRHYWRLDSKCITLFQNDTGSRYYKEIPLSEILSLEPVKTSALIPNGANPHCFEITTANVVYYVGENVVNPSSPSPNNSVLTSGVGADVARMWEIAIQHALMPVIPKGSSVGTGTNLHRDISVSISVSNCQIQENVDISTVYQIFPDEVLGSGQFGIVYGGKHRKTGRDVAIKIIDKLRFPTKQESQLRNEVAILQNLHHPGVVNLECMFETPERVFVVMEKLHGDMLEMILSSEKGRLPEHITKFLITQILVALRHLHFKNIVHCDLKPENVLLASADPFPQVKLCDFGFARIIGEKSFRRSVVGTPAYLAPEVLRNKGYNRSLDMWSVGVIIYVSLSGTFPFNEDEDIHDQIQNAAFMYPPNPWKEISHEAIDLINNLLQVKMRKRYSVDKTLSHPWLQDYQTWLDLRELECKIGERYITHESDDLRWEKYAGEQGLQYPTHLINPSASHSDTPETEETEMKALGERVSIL
The note with it: at 0.1 µM.

The target in experiment [9] is T2, Serine/threonine-protein kinase D1 (Homo sapiens). Conditions: at 1 µM.
Experiment [10] deals with T3, Serine/threonine-protein kinase D2 (Homo sapiens) (UniProt Q9BZL6).
T3 sequence (whole entry): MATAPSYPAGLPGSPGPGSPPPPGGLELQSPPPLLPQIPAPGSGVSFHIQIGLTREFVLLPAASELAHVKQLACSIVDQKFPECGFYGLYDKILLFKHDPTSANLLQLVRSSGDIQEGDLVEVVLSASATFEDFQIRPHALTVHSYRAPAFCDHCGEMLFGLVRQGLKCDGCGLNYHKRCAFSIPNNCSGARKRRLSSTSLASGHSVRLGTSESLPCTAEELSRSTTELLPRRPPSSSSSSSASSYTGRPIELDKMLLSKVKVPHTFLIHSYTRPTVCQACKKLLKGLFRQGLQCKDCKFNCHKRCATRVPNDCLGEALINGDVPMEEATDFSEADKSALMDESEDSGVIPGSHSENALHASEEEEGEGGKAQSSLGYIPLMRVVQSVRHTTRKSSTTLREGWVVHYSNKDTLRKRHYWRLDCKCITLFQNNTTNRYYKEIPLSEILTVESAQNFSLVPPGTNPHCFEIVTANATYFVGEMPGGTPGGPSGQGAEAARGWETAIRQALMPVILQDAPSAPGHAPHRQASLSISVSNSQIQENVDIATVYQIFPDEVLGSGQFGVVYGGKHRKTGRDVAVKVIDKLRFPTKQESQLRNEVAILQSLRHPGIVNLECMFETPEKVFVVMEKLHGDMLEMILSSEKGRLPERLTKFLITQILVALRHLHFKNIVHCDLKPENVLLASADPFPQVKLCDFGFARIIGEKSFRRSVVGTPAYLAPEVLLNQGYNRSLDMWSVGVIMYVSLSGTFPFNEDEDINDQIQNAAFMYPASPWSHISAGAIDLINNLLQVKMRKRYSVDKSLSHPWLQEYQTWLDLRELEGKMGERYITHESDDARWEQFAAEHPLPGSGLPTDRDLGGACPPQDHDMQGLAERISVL
Conditions: at 0.1 µM.

Experiment [11] concerns the target T3, Serine/threonine-protein kinase D2 (Homo sapiens). Conditions: at 1 µM.
For experiment [12], the target named is T4, Serine/threonine-protein kinase D3 (Homo sapiens) (UniProt O94806).
T4 sequence (whole entry): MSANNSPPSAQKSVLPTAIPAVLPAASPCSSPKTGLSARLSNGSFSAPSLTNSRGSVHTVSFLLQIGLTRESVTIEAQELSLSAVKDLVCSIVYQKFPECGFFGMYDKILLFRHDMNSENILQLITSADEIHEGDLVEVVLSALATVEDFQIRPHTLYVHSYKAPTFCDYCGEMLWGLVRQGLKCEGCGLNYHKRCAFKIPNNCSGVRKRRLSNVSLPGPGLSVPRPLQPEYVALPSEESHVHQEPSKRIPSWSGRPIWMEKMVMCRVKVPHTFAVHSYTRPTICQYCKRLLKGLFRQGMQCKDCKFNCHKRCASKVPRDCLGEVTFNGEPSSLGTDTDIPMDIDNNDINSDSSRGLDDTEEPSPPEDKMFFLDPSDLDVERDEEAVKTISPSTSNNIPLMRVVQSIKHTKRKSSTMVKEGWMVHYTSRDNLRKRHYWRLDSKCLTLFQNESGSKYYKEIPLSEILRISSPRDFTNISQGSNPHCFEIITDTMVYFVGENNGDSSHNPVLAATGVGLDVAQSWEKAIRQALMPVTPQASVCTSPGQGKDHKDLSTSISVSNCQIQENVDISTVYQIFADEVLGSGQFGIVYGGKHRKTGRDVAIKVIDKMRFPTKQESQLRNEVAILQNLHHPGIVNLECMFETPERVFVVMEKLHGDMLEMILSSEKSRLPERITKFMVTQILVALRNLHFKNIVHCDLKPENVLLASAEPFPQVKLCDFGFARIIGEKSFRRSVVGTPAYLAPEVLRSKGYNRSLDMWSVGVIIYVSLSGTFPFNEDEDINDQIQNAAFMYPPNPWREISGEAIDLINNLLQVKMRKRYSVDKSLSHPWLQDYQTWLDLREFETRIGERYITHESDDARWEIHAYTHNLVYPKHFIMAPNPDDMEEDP
Conditions: at 0.1 µM.

The target in experiment [13] is T4, Serine/threonine-protein kinase D3 (Homo sapiens). Conditions: at 1 µM.
The target in experiment [14] is T5, cGMP-dependent protein kinase 1 (Homo sapiens) (UniProt Q13976).
T5 sequence (whole entry): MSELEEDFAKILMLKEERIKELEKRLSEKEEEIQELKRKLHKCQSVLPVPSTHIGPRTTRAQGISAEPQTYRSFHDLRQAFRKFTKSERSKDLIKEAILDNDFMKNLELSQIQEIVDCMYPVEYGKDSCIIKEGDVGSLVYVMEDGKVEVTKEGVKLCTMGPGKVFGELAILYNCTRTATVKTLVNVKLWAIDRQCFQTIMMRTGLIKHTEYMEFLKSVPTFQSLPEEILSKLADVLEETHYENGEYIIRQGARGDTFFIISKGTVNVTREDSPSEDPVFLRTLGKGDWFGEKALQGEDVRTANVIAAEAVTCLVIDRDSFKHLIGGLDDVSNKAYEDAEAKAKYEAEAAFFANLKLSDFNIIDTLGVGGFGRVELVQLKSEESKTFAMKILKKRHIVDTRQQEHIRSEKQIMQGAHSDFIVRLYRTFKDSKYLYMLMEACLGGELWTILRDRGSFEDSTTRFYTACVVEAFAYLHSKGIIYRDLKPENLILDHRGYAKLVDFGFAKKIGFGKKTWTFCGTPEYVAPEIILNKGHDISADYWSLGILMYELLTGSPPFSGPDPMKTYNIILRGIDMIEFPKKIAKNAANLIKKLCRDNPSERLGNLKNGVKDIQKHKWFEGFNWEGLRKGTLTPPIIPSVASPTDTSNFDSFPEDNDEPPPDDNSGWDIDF
The note with it: at 0.1 µM.

The target in experiment [15] is T5, cGMP-dependent protein kinase 1 (Homo sapiens). Conditions: at 1 µM.
In experiment [16] the target is T6, cGMP-dependent protein kinase 2 (Homo sapiens) (UniProt Q13237).
T6 sequence (whole entry): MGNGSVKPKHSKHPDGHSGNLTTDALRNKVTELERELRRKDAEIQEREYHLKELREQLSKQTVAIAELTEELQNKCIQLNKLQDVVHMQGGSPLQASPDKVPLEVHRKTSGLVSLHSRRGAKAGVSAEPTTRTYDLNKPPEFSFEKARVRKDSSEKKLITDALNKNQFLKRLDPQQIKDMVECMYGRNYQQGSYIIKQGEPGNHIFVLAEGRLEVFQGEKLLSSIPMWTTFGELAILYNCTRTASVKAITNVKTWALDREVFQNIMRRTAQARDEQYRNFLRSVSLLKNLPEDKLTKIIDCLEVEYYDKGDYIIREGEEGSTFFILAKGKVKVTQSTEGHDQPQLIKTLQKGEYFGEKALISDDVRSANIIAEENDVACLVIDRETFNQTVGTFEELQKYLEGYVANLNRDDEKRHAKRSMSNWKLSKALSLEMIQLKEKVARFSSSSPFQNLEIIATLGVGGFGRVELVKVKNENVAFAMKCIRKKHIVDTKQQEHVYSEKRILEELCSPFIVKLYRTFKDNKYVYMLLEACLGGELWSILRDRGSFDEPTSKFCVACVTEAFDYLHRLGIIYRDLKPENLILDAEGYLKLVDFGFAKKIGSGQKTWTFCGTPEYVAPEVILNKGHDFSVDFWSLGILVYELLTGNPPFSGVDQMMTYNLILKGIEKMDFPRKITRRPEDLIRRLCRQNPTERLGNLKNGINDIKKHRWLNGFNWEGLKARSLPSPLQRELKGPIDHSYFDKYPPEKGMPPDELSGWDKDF
Conditions: at 0.1 µM.

The target in experiment [17] is T6, cGMP-dependent protein kinase 2 (Homo sapiens). The note with it: at 1 µM.
In experiment [18] the target is T7, cAMP-dependent protein kinase catalytic subunit PRKX (Homo sapiens) (UniProt P51817).
T7 sequence (whole entry): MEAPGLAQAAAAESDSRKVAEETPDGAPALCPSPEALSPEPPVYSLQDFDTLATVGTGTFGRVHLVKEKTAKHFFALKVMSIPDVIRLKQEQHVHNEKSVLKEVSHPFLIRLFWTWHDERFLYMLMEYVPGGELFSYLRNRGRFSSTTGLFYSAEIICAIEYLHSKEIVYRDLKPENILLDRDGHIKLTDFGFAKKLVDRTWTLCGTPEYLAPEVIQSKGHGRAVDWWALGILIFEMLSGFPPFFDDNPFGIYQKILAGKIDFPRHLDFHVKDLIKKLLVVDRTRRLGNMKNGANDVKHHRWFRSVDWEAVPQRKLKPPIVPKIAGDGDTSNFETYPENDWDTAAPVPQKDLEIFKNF
Conditions: at 0.1 µM.

Experiment [19] addresses T7, cAMP-dependent protein kinase catalytic subunit PRKX (Homo sapiens). The note with it: at 1 µM.
In experiment [20] the target is Rho-associated protein kinase 1 (Homo sapiens) (UniProt Q13464). The note with it: at 0.1 µM.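 Note: values are mean percent inhibition of ROCK1.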
Sequence of Rho-associated protein kinase 1 (Homo sapiens) (Q13464 2-1354 limits assumed): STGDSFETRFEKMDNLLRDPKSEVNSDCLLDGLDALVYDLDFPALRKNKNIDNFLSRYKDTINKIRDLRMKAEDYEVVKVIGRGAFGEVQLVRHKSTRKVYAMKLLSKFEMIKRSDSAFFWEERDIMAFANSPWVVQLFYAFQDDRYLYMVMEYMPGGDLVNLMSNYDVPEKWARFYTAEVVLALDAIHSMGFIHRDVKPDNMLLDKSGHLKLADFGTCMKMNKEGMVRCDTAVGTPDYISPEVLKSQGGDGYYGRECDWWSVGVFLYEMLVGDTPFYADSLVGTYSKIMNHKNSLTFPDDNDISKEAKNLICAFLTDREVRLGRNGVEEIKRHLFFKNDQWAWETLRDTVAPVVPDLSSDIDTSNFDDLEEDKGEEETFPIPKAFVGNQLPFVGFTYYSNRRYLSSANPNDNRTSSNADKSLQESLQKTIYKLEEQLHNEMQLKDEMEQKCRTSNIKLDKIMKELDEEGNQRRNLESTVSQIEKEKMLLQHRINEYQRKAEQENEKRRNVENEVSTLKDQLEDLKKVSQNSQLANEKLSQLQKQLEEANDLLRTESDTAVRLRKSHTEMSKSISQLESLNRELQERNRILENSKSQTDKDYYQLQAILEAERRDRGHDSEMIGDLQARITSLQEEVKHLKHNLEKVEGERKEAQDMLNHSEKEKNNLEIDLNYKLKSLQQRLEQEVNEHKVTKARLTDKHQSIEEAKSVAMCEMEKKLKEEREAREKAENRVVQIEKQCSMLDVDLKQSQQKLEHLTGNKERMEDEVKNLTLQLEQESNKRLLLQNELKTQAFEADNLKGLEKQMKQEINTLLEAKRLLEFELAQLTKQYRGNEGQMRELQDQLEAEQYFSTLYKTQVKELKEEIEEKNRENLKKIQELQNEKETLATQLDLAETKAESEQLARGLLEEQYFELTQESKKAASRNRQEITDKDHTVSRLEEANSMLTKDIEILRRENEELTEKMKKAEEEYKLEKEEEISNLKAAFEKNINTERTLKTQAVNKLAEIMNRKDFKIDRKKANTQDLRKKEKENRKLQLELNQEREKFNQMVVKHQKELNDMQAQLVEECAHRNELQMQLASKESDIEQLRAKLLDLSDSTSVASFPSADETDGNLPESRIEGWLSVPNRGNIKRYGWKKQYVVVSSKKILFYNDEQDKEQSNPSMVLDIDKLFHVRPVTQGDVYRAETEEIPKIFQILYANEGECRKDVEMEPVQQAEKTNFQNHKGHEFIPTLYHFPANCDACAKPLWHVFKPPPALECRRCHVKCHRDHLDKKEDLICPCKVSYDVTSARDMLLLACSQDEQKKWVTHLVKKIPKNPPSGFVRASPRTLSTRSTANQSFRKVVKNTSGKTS

The structures appear in SMILES notation.

As to `NS(=O)(=O)c1ccc(N/N=C2\C(=O)Nc3ccc4ncccc4c32)cc1`, the inhibition (commonly the change of the read-out against control, counted positive when it falls) in experiment [1] was 11.8%; in experiment [2], -0.86%; in [3], 1.52%; in experiment [4] it was 2.1%; in experiment [5], 11.8%; in experiment [6] it was 1.28%. For the same compound, the inhibition in experiment [7] came out at 3.78%; in experiment [8], 12.6%; in experiment [9], 62.2%; in [10], 9.02%; in [11], 55.7%; in experiment [12] it was 8.6%. For the same compound, the inhibition in [13] is 51.4%; in experiment [14], 4.46%; in experiment [15], 22.6%; in experiment [16] it was 9.97%; in experiment [17], 46.1%; in experiment [18], -0.15%. Besides, the figures for the inhibition in experiment [19] and in [20] were 2.43% and 7.13%, respectively.

On to `Fc1ccc(-c2nn3ncccc3c2-c2ccnc(Nc3ccc4c(c3)OCCO4)n2)cc1`, for which the inhibition in experiment [1] was found to be 7.86%; in experiment [2], 0.67%; in experiment [3], 3.27%; in experiment [4] it was 1.22%; in [5], 3.8%; in experiment [6], 3.86%. The inhibition in [7] is 20.1%; in experiment [8] it was 4.89%; in [9], 36.5%; in experiment [10] it was 8.87%; in experiment [11] it was 52.1%; in experiment [12], 8%. Besides, the inhibition turned out to be 48.4% in experiment [13]; 2.53% in experiment [14]; 4.25% in [15]; 2.03% in experiment [16]; 3.43% in experiment [17]; 0.43% in experiment [18]. Further, the inhibition is 0.09% in [19] and -0.74% in experiment [20].
